Laboratory results reported in PubChem BioAssay (NCI).
This is part of a sample that, as a whole, favours compounds with a hit. Of some 83,000 tested, about 20% had one in any assay.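 Single-dose data. Exposure time 48 hours. Values below 10 considered active.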 Unmarked numbers belong to inactive results. Activity calls are given as the source filed them.

What was measured:
Assay in all cases: NCI-60 one-dose screen, 48 h (100 = growth as untreated, 0 = no growth, -100 = all killed)
Conditions in all cases: 10 µM unless noted
HCT-15 colon = system: HCT-15 colon
HT29 colon = system: HT29 colon
SNB-75 CNS = system: SNB-75 CNS
U251 CNS = system: U251 CNS
PC-3 prostate = system: PC-3 prostate
SK-MEL-5 melanoma = system: SK-MEL-5 melanoma
UACC-62 melanoma = system: UACC-62 melanoma
LOX IMVI melanoma = system: LOX IMVI melanoma
SK-MEL-28 melanoma = system: SK-MEL-28 melanoma

Row | Compound | growth (HCT-15 colon) [%] | growth (HT29 colon) | growth (SNB-75 CNS) [%] | growth (U251 CNS) [%] | growth (PC-3 prostate) [%] | growth (SK-MEL-5 melanoma) [%] | growth (UACC-62 melanoma) [%] | growth (LOX IMVI melanoma) [%] | growth (SK-MEL-28 melanoma) [%]
1 | COC(=O)c1nc(-c2ccccc2)oc1S(=O)(=O)N1CCCC(C)C1 (stereo not given) | 37.2 | 56.3% | 105 | 90.8 | 71.6 | 85.2 | 84.7 | 61.6 | 84.9
2 | CN1CCOCCN(C)Cc2ccc3ccc(cc3c2)CN(C)CCOCCN(C)Cc2ccc3ccc(cc3c2)C1 | 73.2 | 7.33% (active) | 78.3 | 80.7 | 55.5 | 99.4 | 104 | 93.8 | 105
3 | Cc1cc(C(=O)CCCC(=O)c2cc(C)c(O)c(C)c2)cc(C)c1O | 79.2 | 92.3% | 69.7 | 89.6 | 84.1 | 29.2 | 96.8 | 87.2 | 105
4 | COc1cc(Cc2cc(-c3ccccc3)nn(Cc3ccccc3)c2=O)cc(OC)c1OC | 29.1 | 32.2% | 61 | 32.9 | 22.7 | 40.2 | 37.7 | 43.7 | 56.2
5 | c1ccc(-c2nc3ccccc3[nH]2)c(OCCCCCOc2ccccc2-c2nc3ccccc3[nH]2)c1 | 58 | 74.8% | 89.8 | 74.5 | 43.4 | 58.9 | 59.1 | 62 | 45.9
